The results in this text go back to the supplement of paper PMC6522484.

Assay [1] deals with DLD1. The assay is described as follows: cell viability (CellTiter-Glo) relative to plate median (fraction of plate median); higher = more viable cells. The note with it: 5 µM; treatment time 24 h; reporter: 7TFP. An outline of the steps: (§1)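 Stable lentiviral TCF/Wnt firefly luciferase reporters (7TFP or TCF4/Wnt) were present in the colorectal cancer cell lines used. These cells received library compounds at a final 5 µM for 24 h, and parallel plates were read for firefly luciferase or CellTiterGlo luminescence. Each well was normalised to the plate median, and the value reported is the mean of two independent replicates.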

In assay [2] the test system is HCT116. Described as above. The conditions noted are these: 5 µM; treatment time 24 h; reporter: TCF4/Wnt. Summed up:
as §1

The test system of assay [3] is SW480. The description is as above. The note with it: 5 µM; treatment time 24 h; reporter: 7TFP. Summed up: as §1
Assay [4] deals with DLD1. The assay is described as follows: TCF/Wnt firefly luciferase reporter signal relative to plate median (fraction of plate median); higher = higher Wnt reporter signal. The note with it: 5 µM; treatment time 24 h; reporter: 7TFP. Summed up:
as §1

In assay [5] the test system is SW480. The description is as above. The conditions noted are these: 5 µM; treatment time 24 h; reporter: 7TFP. An outline of the steps: as §1

± gives the standard deviation of the averaged measurements.

`CC1(C)NC(=O)N(c2ccc([N+](=O)[O-])c(C(F)(F)F)c2)C1=O`: the cell viability was found to be 1.05 ± 0.084 in assay [1], 0.983 ± 0.052 in assay [2] and 1 ± 0.042 in assay [3]. Also, the “TCF/Wnt firefly luciferase reporter signal” value is 1.02 ± 0.014 in assay [4] and 0.961 ± 0.044 in assay [5].

Turning to `O=C(O)c1cc2ccccc2[nH]1`, the cell viability was found to be 0.968 ± 0.011 in assay [1], 0.994 ± 0.08 in assay [2] and 1.04 ± 0.028 in assay [3]. In addition, the “TCF/Wnt firefly luciferase reporter signal” value is 1.12 in assay [4] and 1.08 ± 0.021 in assay [5].

Regarding `COc1cc(O)c(C(=O)c2ccccc2)cc1O`, the cell viability came to 0.889 ± 0.07 in assay [1], 0.84 ± 0.17 in assay [2] and 1.07 ± 0.15 in assay [3]. In addition, the “TCF/Wnt firefly luciferase reporter signal” value in assay [4] was found to be 0.891 ± 0.28; in assay [5] it was 0.845 ± 0.12.

On to `O=C(CCCN1CC=C(n2c(=O)[nH]c3ccccc32)CC1)c1ccc(F)cc1`, for which the cell viability in assay [1] is 0.995 ± 0.0071; in assay [2], 0.868 ± 0.025; in assay [3], 0.994 ± 0.023. Besides, the “TCF/Wnt firefly luciferase reporter signal” value stood at 0.829 ± 0.061 in assay [4] and 0.895 ± 0.088 in assay [5].

Take `C[C@H]1C(=O)CC[C@@H]2[C@]1(C)CC[C@H]1[C@@]2(C)CC[C@@]2(C)[C@@H]3CC(C)(C)CC[C@]3(C)CC[C@]12C`: the cell viability was found to be 1.04 ± 0.014 in assay [1], 0.983 ± 0.052 in assay [2] and 0.9995 ± 0.00071 in assay [3]. Further, the “TCF/Wnt firefly luciferase reporter signal” value in assay [4] amounted to 0.95 ± 0.042; in assay [5], 0.88 ± 0.09.

Consider `CC(=O)Nc1ccc(OC(=O)c2ccccc2O)cc1`, for which the cell viability in assay [1] amounted to 0.999 ± 0.016; in assay [2] it was 0.989 ± 0.03; in assay [3] it was 0.978 ± 0.074. Also, the “TCF/Wnt firefly luciferase reporter signal” value in assay [4] was determined as 1 ± 0.095; in assay [5] it was 0.891 ± 0.043.

For `CCN(CC)CCNC(=O)c1ccc(NC(C)=O)cc1`, the cell viability amounted to 1.01 ± 0.075 in assay [1], 1.05 ± 0.071 in assay [2] and 1.06 ± 0.035 in assay [3]. In addition, the “TCF/Wnt firefly luciferase reporter signal” value in assay [4] is 1.08 ± 0.028; in assay [5], 1.14 ± 0.014.

Turning to `CC[C@H]1C(=O)OC[C@@H]1Cc1cncn1C`, the figures for the cell viability in assay [1], in assay [2] and in assay [3] were 0.942 ± 0.097, 0.948 ± 0.13 and 1.015 ± 0.0071, respectively. The “TCF/Wnt firefly luciferase reporter signal” value in assay [4] turned out to be 0.89 ± 0.15; in assay [5] it was 0.959 ± 0.019.

Take `CN(C)[C@@H]1C(O)=C(C(N)=O)C(=O)[C@@]2(O)C(O)=C3C(=O)c4c(O)cccc4[C@@](C)(O)[C@H]3[C@H](O)[C@@H]12`: the cell viability in assay [1] is 1.02 ± 0.17; in assay [2] it was 1.07 ± 0.071; in assay [3], 1.01 ± 0.021. Also, the entries for the “TCF/Wnt firefly luciferase reporter signal” value in assay [4] and in assay [5] were 0.901 ± 0.18 and 1 ± 0.071, respectively.

Consider `O=C(O[C@@H]1Cc2c(O)cc(O)cc2O[C@@H]1c1cc(O)c(O)c(O)c1)c1cc(O)c(O)c(O)c1`, for which the cell viability in assay [1] was determined as 1.03 ± 0.035; in assay [2], 1.01 ± 0.048; in assay [3], 1.08 ± 0.014. Besides, the “TCF/Wnt firefly luciferase reporter signal” value worked out at 0.974 ± 0.037 in assay [4] and 0.916 ± 0.014 in assay [5].

`O=C(c1ccc(OCCN2CCCCC2)cc1)c1c(-c2ccc(O)cc2)sc2cc(O)ccc12`: the cell viability came out at 0.933 in assay [1], 1.01 ± 0.1 in assay [2] and 0.938 ± 0.066 in assay [3]. Moreover, the “TCF/Wnt firefly luciferase reporter signal” value in assay [4] turned out to be 0.879 ± 0.0042; in assay [5], 0.926 ± 0.078.

Consider `COc1cc([C@@H]2c3cc4c(cc3[C@@H](O[C@@H]3O[C@@H]5CO[C@@H](c6cccs6)O[C@H]5[C@H](O)[C@H]3O)[C@H]3COC(=O)[C@H]23)OCO4)cc(OC)c1O`, for which the cell viability in assay [1] is 0.946 ± 0.047; in assay [2], 0.747 ± 0.0014; in assay [3] it was 0.952 ± 0.14. Further, the entries for the “TCF/Wnt firefly luciferase reporter signal” value in assay [4] and in assay [5] were 0.738 ± 0.032 and 0.868, respectively.

Take `COc1cc(O)ccc1C(C)=O`: the cell viability stood at 0.941 ± 0.059 in assay [1], 0.97 ± 0.015 in assay [2] and 0.92 ± 0.0071 in assay [3]. In addition, the “TCF/Wnt firefly luciferase reporter signal” value in assay [4] is 0.889 ± 0.054; in assay [5], 0.97 ± 0.026.

As for `C=C[C@@](C)(O)CCC1C(=C)CCC2[C@@](C)(CO)CCC[C@]12C` (stereo not given in full), the cell viability in assay [1] was 1.005 ± 0.0071; in assay [2], 1.14 ± 0.16; in assay [3] it was 1.1 ± 0.021. Besides, the “TCF/Wnt firefly luciferase reporter signal” value in assay [4] came out at 0.967 ± 0.017; in assay [5] it was 1.01 ± 0.067.

On to `COc1ccc(C2CC(=O)c3ccc(OC)cc3O2)cc1` (stereo not given), for which the cell viability amounted to 0.994 ± 0.11 in assay [1], 1.08 ± 0.021 in assay [2] and 1.05 ± 0.05 in assay [3]. Also, the “TCF/Wnt firefly luciferase reporter signal” value in assay [4] was found to be 1.05 ± 0.12; in assay [5] it was 0.901 ± 0.021.
